# Only some compounds are listed: those with a hit (about 1.4% of all), similar ones and a draw of the others.
# Bcl-xL primary: blocks human Bcl-xL binding to Bim BH3 peptide | Q07817 | GST-Bcl-xL / FITC-Bim BH3 peptide fluorescence polarization | inhibition, % at 10.9 µM | actives 0.7% (n = 320,000);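 active = inhibition above the mean of all tested compounds plus 3 SD, cutoff set per campaign, cut at about 30% in these data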;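 also: inhibitors lower millipolarization by displacing the labeled peptide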
# MCL1 BIM primary: inhibitors of human MCL1 binding to BIM-BH3 peptide; Q07820; GST-MCL1 / FITC-Bim-BH3 fluorescence polarization; inhibition, % at 10.9 µM; actives 0.68% (n = 320,000); AID 2057;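 active = inhibition above the mean inhibition of all tested compounds plus 3 SD, set per campaign, cut at about 40% in these data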;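 also: higher means more loss of mP so more displacement of Bim peptide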
# GLD-1 TGE inh: GLD-1-TGE RNA interaction inhibition (C. elegans); actives 0.44% (n = 320,000); inhibition, % at 5.96 µM; purified GLD-1 + fluorescein TGE RNA, fluorescence polarization; Q17339;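 active = percent inhibition above a per-plate cutoff, the plate mean of test compounds plus 3 SD, cut at about 30% in these data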
# E coli Lon inh: E. coli protease La inhibition | actives 0.42% (n = 360,000) | purified E. coli Lon protease, fluorescence polarization | AID 602123 | inhibition, % at 7.94 µM; in the data active = inhibition above about 13%, passing the limit was not always enough
# Target sequence (P0A9M0 whole entry, looked up): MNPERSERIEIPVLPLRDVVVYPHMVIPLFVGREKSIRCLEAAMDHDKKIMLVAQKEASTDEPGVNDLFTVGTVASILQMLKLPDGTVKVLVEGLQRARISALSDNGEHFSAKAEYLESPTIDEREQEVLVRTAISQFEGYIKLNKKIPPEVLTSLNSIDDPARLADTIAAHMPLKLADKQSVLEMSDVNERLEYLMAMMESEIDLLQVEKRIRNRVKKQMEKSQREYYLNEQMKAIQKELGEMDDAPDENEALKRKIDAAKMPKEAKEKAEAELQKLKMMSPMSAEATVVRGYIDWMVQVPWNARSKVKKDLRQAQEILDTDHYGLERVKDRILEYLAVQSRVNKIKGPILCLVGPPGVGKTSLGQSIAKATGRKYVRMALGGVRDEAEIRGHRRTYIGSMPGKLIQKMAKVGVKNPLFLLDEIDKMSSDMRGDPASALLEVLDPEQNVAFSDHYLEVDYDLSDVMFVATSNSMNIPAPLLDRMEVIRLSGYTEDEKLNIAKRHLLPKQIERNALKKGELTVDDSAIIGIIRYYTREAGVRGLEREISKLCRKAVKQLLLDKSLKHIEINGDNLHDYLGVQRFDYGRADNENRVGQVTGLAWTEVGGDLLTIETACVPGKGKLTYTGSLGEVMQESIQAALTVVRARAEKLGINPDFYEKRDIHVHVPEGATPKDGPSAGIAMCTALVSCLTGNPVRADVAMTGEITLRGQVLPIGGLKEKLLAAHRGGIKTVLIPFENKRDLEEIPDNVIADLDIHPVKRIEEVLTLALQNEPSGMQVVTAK
# MEX-5 binding: C. elegans MEX-5 TCR-2 RNA binding activity | Q9XUB2 | MEX-5/FITC-TCR2 RNA binding, fluorescence polarization; hits give low values | activity score (negative = inhibition of binding), % at 10 µM | actives 0.38% (n = 300,000) | AID 1832;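 active = inhibition past about -25% in most replicates, and total fluorescence under double the plate's negative control median, limit read from the data; inconclusive = replicates evenly split on the limit, or fluorescence at least double controls; inactive = too little inhibition in most replicates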
# Bcl-xL conf: Bcl-xL (human) inhibition, MCL1 counter-screen confirmation | shares compounds with MCL1 BIM primary | GST-Bcl-xL / FITC-Bim BH3 peptide FP binding | inhibition, % at 10.9 µM | actives 54% (n = 1,700) | AID 2166;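 active = inhibition above a cutoff equal to the mean inhibition of all tested compounds plus 3 SD, cut at about 30% in these data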
# MCL1 inh confirm: confirmation of human MCL1 and BIM-BH3 interaction inhibitors | GST-MCL1 / FITC-Bim-BH3 fluorescence polarization | shares compounds with MCL1 BIM primary | AID 2168 | actives 61% (n = 1,700) | inhibition, % at 10.9 µM;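 active = inhibition above the average of all tested compounds plus 3 SD, cut at about 40% in these data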
# A number is an active result; 0 = inactive; ? = inconclusive; - = not tested or not shown; + = active, no number.
SMILES,Bcl-xL primary,MCL1 BIM primary,GLD-1 TGE inh,E coli Lon inh,MEX-5 binding,Bcl-xL conf,MCL1 inh confirm
O=C1C2CC=C(Cl)CC2C(=O)N1CCCCCCN1C(=O)C2CC=C(Cl)CC2C1=O (configuration not stated),0,40,0,0,-28,33,55
CCc1cc(=O)oc2cc(C)c(CN3CCCC3)c(O)c12,33,72,0,0,0,52,88
O=C(O)c1ccc(N=Nc2c(O)ccc3ncccc23)cc1,0,51,0,0,0,40,59
Cc1c(Cl)cccc1NS(=O)(=O)c1ccc2c(c1)C1C=CCC1C(c1ccc(C(=O)O)cc1)N2 (configuration not stated),39,61,0,0,-,0,74
C[C@@H]1O[C@@H](OC[C@@H]2O[C@H](Oc3c(-c4ccc(O)cc4)oc4cc(O)cc(O)c4c3=O)[C@@H](O)[C@H](O)[C@H]2O)[C@H](O)[C@H](O)[C@H]1O,-,-,0,0,-,-,-
COC(=O)c1ccc(/C=N/N2CCN(Cc3ccccc3)CC2)cc1,0,0,0,0,0,-,-
CC[C@H](C)Cc1cn([C@@H](CCCN=C(N)N)C(=O)NCCCCCCCCCCC(=O)N2CCNCC2)nn1,0,0,0,0,0,-,-
C=C(C)CSc1nc2ccccc2[nH]1,0,0,0,0,0,-,-
CNCc1ccccc1Sc1cccc(O)c1,0,0,0,0,0,-,-
O=c1[nH]nc(CNc2ccc(C(F)(F)F)cc2)c2ccccc12,0,0,0,0,0,-,-
COc1ccc(/C=N/NC(=O)COc2ccc3ccccc3c2)c(C(=O)O)c1OC,0,0,0,0,0,-,-
O=C1C2C(C(=O)N1/N=C/c1cc([N+](=O)[O-])c(O)cc1O)C1C=CC2C12CC2 (configuration not stated),0,48.1,0,0,0,0,59.4
CN(Cc1nc2ccccc2c(=O)[nH]1)C(=O)c1ccc(NC(=O)CSc2nnnn2C)cc1,0,44,0,0,-,0,0
COc1ccccc1OCC(=O)Nc1sc2c(c1C(N)=O)CCC2,-,-,0,0,-,-,-
N=C1/C(=C\c2ccc(OC(=O)c3ccccc3Cl)cc2)C(=O)N=C2SC(N3CCOCC3)=NN12,0,0,0,0,0,-,-
COc1cc(NCCCCCCN)c2ncccc2c1OC,-,-,-,0,-,-,-
O=C(NNC(=S)NC(=O)c1ccccc1[N+](=O)[O-])c1ccccc1[N+](=O)[O-],0,0,0,0,0,-,-
CC(C)C[C@H]1C(=O)N2CCC[C@H]2[C@]2(O)O[C@](NC(=O)C3C=C4c5cccc6[nH]c(Br)c(c56)C[C@H]4N(C)C3)(C(C)C)C(=O)N12 (some centres not stated),100,115,92,0,0,0,0
O=C1c2ccccc2C(=O)N1CC1=CCS(=O)(=O)C1,0,0,0,0,0,-,-
O=C1c2cccc3c([N+](=O)[O-])ccc(c23)C(=O)N1O,57,48,0,0,0,43,58
CN(C)CCP(=O)(c1ccccc1)c1ccccc1,0,0,0,0,0,-,-
Oc1ccc(/C=N/n2c(COc3ccccc3)n[nH]c2=S)cc1O,0,44,0,0,0,0,0
CC1CCN(CC(=O)NCc2ccco2)CC1,0,67.6,0,0,0,0,0
CC1(c2ccc3noc(-c4ccc(F)cc4)c3c2)OCCO1,74,83,89,0,0,78,111
COc1ccccc1NC(=O)/C(C#N)=C/c1ccncc1,0,0,0,0,0,-,-
SMILES,Bcl-xL primary,MCL1 BIM primary,GLD-1 TGE inh,E coli Lon inh,MEX-5 binding,Bcl-xL conf,MCL1 inh confirm
Cc1ccc(NC(=S)NNS(=O)(=O)c2ccc3ccccc3c2)cc1Cl,0,0,0,0,0,-,-
Cc1c(N)cccc1N,69,52,0,0,-,0,0
CC(=O)c1cnc2nc(SCc3cccc(C)c3)nn2c1C,0,0,0,0,0,-,-
CCN(CC(=O)Nc1c(F)cccc1F)C(=O)c1ccc2c(c1)OCO2,0,0,0,0,-,-,-
CC1(C)C(/C=C/C=C/C=C/C=C2\N(CCCCS(=O)(=O)O)c3ccc4ccccc4c3C2(C)C)=[N+](CCCCS(=O)(=O)[O-])c2ccc3ccccc3c21,85,90,0,0,-,68,74
CCCCN1C(=O)N(C)C2NC(=S)NC21 (configuration not stated),0,0,0,0,0,-,-
COC(=O)CSc1nc(C)c(C)c(C)c1C(N)=O,0,0,0,0,0,-,-
c1coc(Cn2nnnc2CN2CCN(C3CCCC3)CC2)c1,0,40,0,0,0,0,0
COc1ccc(Br)cc1/C=c1\sc2nc(-c3ccco3)nn2c1=O,40,80,0,0,0,0,50
O=C1/C(=C2\C(=O)N(Cc3ccc(F)cc3)c3ccccc32)SC(=S)N1CCS(=O)(=O)O,0,43,0,0,0,0,0
CC(OC(=O)c1nccnc1N)C(=O)Nc1ccc(S(=O)(=O)N2CCCC2)cc1 (configuration not stated),0,0,0,0,0,-,-
CC(=O)Oc1ccc(N2C(=O)c3cccc4c([N+](=O)[O-])ccc(c34)C2=O)cc1,0,0,0,0,0,-,-
COc1ccc(C(CCN)Cc2ccccc2)cc1 (configuration not stated),0,0,0,0,0,-,-
Cc1cc(C(=O)CSc2n[nH]c(N)n2)c(C)n1C1CC1,0,0,0,0,0,-,-
COc1ccc(/C=N/NC(=O)COc2cccc3ccccc23)c(C(=O)O)c1OC,0,54,0,0,0,0,0
Cn1cnnc1SCC(=O)Nc1sc2c(c1C(N)=O)CCC2,0,56.4,0,0,0,0,56.0
O=C(/C=C/c1ccc(Cl)c([N+](=O)[O-])c1)Nc1ccc(NC(=O)c2ccco2)cc1,-,-,-,0,0,-,-
COC(=O)c1ccc2ccn(CC(=O)NC3CCCCC3)c2c1,0,49,0,0,0,0,0
CC(=O)C1=C(O)C(=O)N(c2ccc(Br)cc2)C1c1cccc([N+](=O)[O-])c1 (configuration not stated),0,0,0,0,0,-,-
CCN(C(=O)COC(=O)CCS(=O)(=O)c1ccccc1)c1c(N)n(Cc2ccccc2)c(=O)[nH]c1=O,-,-,-,0,-,-,-
Cc1ccc(N=Nc2[nH]c3ccccc3c2O)cc1,101,109,67,0,-61,83,81
Cc1ccnn1Cc1cc(C(=O)O)c2ccccc2n1,0,0,0,0,0,-,-
CC(C)NC(=O)C1(C)CCN1Cc1ccc(C(F)(F)F)cc1 (configuration not stated),-,-,-,0,-,-,-
Cc1cc(C)c2c(c1)NC(C(=O)O)C1CC=CC21 (configuration not stated),69,115,0,0,-38,45,92
